# High-throughput results from PubChem BioAssay.
# Sm TGR inh = blocks Schistosoma mansoni thioredoxin glutathione reductase; Q962Y6; purified TGR, DTNB reduction, TNB absorbance 405 nm; Potency, µM (titrated, usually from 114 µM), without a hit: at the top dose activity change, negative = inhibition, hits mostly inhibitors; 3% of 360,000 active; note: % is set by controls: 0 for no effect and ±100 for the full control effect; nearly all actives have a fitted effect of over 60% in size
#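 First, TGR (20 nM dispensed) and NADPH were mixed with compound. Second, a 15 min room-temperature incubation followed. Third, further NADPH and then DTNB were added to start the reaction. Finally, TNB absorbance was monitored kinetically.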
# LmPK inhibitor = LmPK (Leishmania mexicana) enzyme inhibition. purified LmPK, Kinase-Glo ATP luminescence, 1 h. Potency, µM (doses to about 57.5 µM), without a hit: top-dose activity change, negative = inhibition, usual class: inhibitors. 0.37% of 290,000 active; note: % is set by controls: 0 for no effect and ±100 for the full control effect
# Target sequence (Q27686 whole entry, looked up): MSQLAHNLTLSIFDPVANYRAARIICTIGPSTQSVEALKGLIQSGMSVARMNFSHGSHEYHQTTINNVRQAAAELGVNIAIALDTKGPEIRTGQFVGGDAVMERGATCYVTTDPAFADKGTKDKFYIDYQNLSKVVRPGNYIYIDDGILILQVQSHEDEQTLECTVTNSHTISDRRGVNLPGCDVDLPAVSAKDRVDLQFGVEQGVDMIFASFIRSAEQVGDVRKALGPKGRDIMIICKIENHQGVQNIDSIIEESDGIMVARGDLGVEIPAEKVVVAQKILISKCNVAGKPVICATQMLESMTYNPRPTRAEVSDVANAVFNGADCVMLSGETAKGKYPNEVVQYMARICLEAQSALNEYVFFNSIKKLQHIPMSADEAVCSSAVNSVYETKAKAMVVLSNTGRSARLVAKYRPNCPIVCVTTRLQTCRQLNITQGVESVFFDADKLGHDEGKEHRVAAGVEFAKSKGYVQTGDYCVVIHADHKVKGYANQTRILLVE
#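 Pyruvate kinase activity monitored as ATP production (luciferase luminescence). Conditions: 0.1 nM enzyme, 0.5 mM PEP, 0.1 mM ADP, 1 h, RT; normalized against uninhibited and no-enzyme wells.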
# NS1 function inh = blocks influenza NS1 protein function | 0.4% of 270,000 active | AID 2326 | Potency, µM (titrated, usually from 46.1 µM), without a hit: top-dose activity, positive = more growth; calls by dose curve; note: actives are rising curves; nearly all actives have a fitted effect of over 50% in size
#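 A cell-based growth assay was used: compounds that relieve NS1-induced slow growth of budding yeast raise OD600. Assay medium was yeast nitrogen base with ammonium sulphate and -URA supplement, pH 6.0, with 2% galactose.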
# TbPYK inhibitor = T. brucei pyruvate kinase inhibition; Q57TT1; AID 624173; 0.12% of 410,000 active; Potency, µM (doses to about 76.8 µM), without a hit: at the top dose activity, negative = inhibition, actives largely listed as inhibitors; TbPYK enzyme, Kinase-Glo Plus ATP luminescence, 45 min; note: % is set by controls: 0 for no effect and ±100 for the full control effect; nearly all actives have a fitted effect of over 50% in size
#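 Enzyme and substrate buffer are dispensed first and compound is pin-transferred. ADP at 130 uM final then starts the reaction, which runs 45 min at room temperature. Detection reagent is added for 10 min before luminescence is imaged.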
# RE007 growth inh = less growth of the S. pombe RE007 Vpr strain. Potency, µM (highest dose often 92.2 µM), inactives show at the highest dose activity change, negative = less growth, actives largely listed as inhibitors. 0.21% of 360,000 active. AID 651644. S. pombe RE007 Vpr strain, BacTiter-Glo ATP luminescence, 24 h; active = well fitted falling curve with a large enough effect; inconclusive = small, poorly fitted or top-dose-only effect; inactive = no such curve, though single readings can be large or run the other way; note: % is set by controls: 0 for no effect and ±100 for the full control effect; nearly all actives have a fitted effect of over 50% in size
#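 Fission yeast RE007 carrying one integrated HIV-1 vpr copy, seeded at OD 0.01 in PMG+AL medium with 23 nL pinned compound. Grown 24 h at 30 degrees; viability read by BacTiter-Glo luminescence after 5 min.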
# FBPA Giardia inh = blocks Giardia fructose-bisphosphate aldolase activity; A8B2U2; purified Giardia FBPA; Potency, µM (top dose mostly 59.6 µM), for inactives: top-dose activity, negative = inhibition, most hits filed as inhibitors; 0.71% of 290,000 active; AID 2451; note: % is set by controls: 0 for no effect and ±100 for the full control effect; nearly all actives have a fitted effect of over 55% in size
#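 Giardia FBPA (40 nM reagent) was preincubated 10 min at RT with compound (up to 57.5 uM final), then substrate plus GAPDH/TPI/NAD/arsenate coupling system with diaphorase/resazurin was added; resorufin fluorescence (525/598 nm) was read after 20 min.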
# Active calls of the source: *; ? = inconclusive; / = no result given; ! = not confirmed by another sample; [ ] = dose if it differs, or a comment. An excerpt weighted towards active compounds, which were near 3.5% of everything screened. Unless noted, calls come from the whole dose curve; as a rule, active = well fitted curve in the direction sought with a large enough effect; inconclusive = small, poorly fitted or top-dose-only effect, or another doubt; inactive = no such curve, though single readings can be large; an effect the other way counts as inactive or inconclusive. Potency is the fitted concentration of half-maximal effect.
SMILES,Sm TGR inh,LmPK inhibitor,NS1 function inh,TbPYK inhibitor,RE007 growth inh,FBPA Giardia inh
CN(C(=O)CC1C(=O)NCCN1Cc1ccc(F)c(F)c1)C1CCOCC1 (stereo not given),45µM*,1%,3%,-3%,3%,-20%
CC(=O)OCC(CO)OC(C)=O (stereo not given) (tested in a mixture with another compound),/,/,/,/,/,-3%
COc1ccc(/C=N\Nc2ccc([N+](=O)[O-])cc2[N+](=O)[O-])c(C(=O)O)c1OC,8.9µM*,-2%,9%,-27%,-9%,16%
COc1ccccc1-c1nnc(SCCOc2ccccc2C)o1,4%,/,/,5%,/,/
CC1=Nc2cccc3cccc(c23)N1,40µM*,-1%,-4%,-10%,-25%,6%
O=C(NCCc1ccc(Cl)cc1)c1ccc(CS(=O)Cc2ccccc2Cl)o1 (stereo not given),32µM*!,-1%,1%,-1%,-17%,/
CC(C)Cn1c(/C=C/c2ccccc2)nc2ccccc21,0%,0%,-39%,-3%,?,-12%
COc1ccc(N2C(=O)CC(NNC(=O)c3cc(C)oc3C)C2=O)cc1 (stereo not given),-32%,1%,1%,-3%,-3%,0%
CCCn1c2ccccc2c2cnn(CC(=O)NCc3cc(OC)ccc3OC)c(=O)c21,1%,/,/,4%,/,/
CN(C)CCNC(=O)Cc1ccc(NC(=O)N2CCCCc3ccccc32)cc1,-12%,/,/,-7%,/,/
O=C(NCCCN1CCOCC1)c1sc2cc(Cl)ccc2c1Cl,-5%,-10%,/,-5%,?,-1%
O=S(=O)(NCCc1cn2ccsc2n1)c1ccc(Cl)cc1,35µM*,/,/,-3%,/,/
O=C(CC(Sc1ccc(Br)cc1)C(=O)O)c1ccc(Br)cc1 (stereo not given),0.28µM*,1%,-46%,/,/,-2%
O=c1cc(-c2ccc(Br)cc2)[nH][nH]1,/,2%,17%,1%,-7%,0%
COc1ccc(C(=O)Nc2nnc(-c3ccco3)s2)cc1,-10%,?,-10%,-5%,3%,1%
CC1(C)Cc2c(C#N)c(NCC3CCCO3)nc(-c3ccco3)c2CO1 (stereo not given),4.5µM*,-3%,-3%[9.22 µM],?,-5%,-21%
C[C@@H](C(=O)NCc1cccc2ccccc12)[C@H]1C[C@]1(C)[C@H](NC(=O)OCc1ccccc1)c1ccccc1,/,/,/,/,/,1%
CCOC(=O)N1CCC(N2CCN(Cc3ccccc3)C(CCO)C2)CC1 (stereo not given),16µM*,5%,4%,-4%,-28%,4%
C=CCOC(=O)c1[nH]c2c(c1C)C(=O)CC(c1ccco1)C2 (stereo not given),45µM*,0%,-12%,-17%,0%,-3%
N=C1S/C(=C\c2ccco2)C(=O)N1c1ccc2c(c1)OCO2,/,-1%,2%,3%,-22%,-9%
O=C(Nc1ccc2ccccc2c1)[C@H]1C[C@@H]1[C@H](NP(=O)(c1ccccc1)c1ccccc1)c1ccccc1,/,/,/,/,/,-11%
Cc1cc(C)c2nc(NNC(=O)c3ccc(S(=O)(=O)N4CCc5ccccc5C4)cc3)sc2c1,4%,2%,?,-27%,10%,?
O=C(COC(=O)c1cc(S(=O)(=O)N2CCOCC2)ccc1F)NCc1ccco1,45µM*,0%,3%,-4%,-9%,/
COc1ccc(C2=NN(C(N)=S)C(c3ccco3)C2)cc1 (stereo not given),8.9µM*,11%,/,-7%,24%,-14%
O=C(CSc1ccc(-c2ccccn2)nn1)N1CCCC1,-7%,2%,/,?,7%,?
SMILES,Sm TGR inh,LmPK inhibitor,NS1 function inh,TbPYK inhibitor,RE007 growth inh,FBPA Giardia inh
COc1ccccc1-c1nc(SCC(=O)NCc2ccc(C)cc2)c2c(=O)n(C)c(=O)n(C)c2n1,?,/,/,-5%,/,/
O=C(OCN1C(=O)c2ccccc2C1=O)C1CCCCC1,-16%,6%,-10%,0%,-9%,6%
COc1cccc(CSc2nc3n(n2)C(CC(C)C)C(C(=O)Nc2ccccc2C)=C(C)N3)c1 (stereo not given),4%,/,/,1%,/,/
COc1ccc(CN(C(=O)c2ccco2)c2ccccc2)cc1,-6%,4%,-2%,-6%,36%,10%
C#CCOc1ccc(C2C3=C(CC(C)(C)CC3=O)N(CC(=O)O)C3=C2C(=O)CC(C)(C)C3)cc1OC,35µM*,1%,5%,-8%,4%,-6%
Cc1nn(CC(=O)N2CCN(c3ccccc3)CC2)c(=O)c2cc3cc(F)ccc3n12,10%,/,/,0%,/,/
Cc1cccc(CNC(=O)C2CCC(CNS(=O)(=O)c3ccc4c(c3)CCCC(=O)N4)CC2)c1 (stereo not given),2%,/,/,1%,/,/
Cc1ncoc1C(=O)Nc1ccc2c(c1)OCCO2,14%,16µM*,-1%,-29%,-12%,-1%
CCOC(=O)c1ccc(N2C(=O)C3CCCN3C2=S)cc1 (stereo not given),9%,/,/,-6%,2%,/
CCOc1ccc(CNC(=O)c2ccc(-c3nc(CS(=O)(=O)c4ccccc4)c(C)o3)cc2)cc1,-23%,/,/,-6%,/,/
Cc1ccc2c(c1)COc1c3ccc(C(=O)N[C@@H](CO)C(C)C)cc3nn1-2,1%,3%,-9%,-7%,0%,16%
Cc1ccc(S(=O)(=O)Nc2nc(C)c(C(=O)NN)s2)cc1,71µM*,8%,16%,-5%,-18%,11%
COc1cc(/C=N/NC(=O)c2ccoc2C)ccc1O,-12%,?,-6%,-14%,14%,0%
CCOC(=O)c1cc(S(=O)(=O)Nc2ccc(OC(F)(F)F)cc2)[nH]n1,2%,/,/,-8%,/,/
Cc1cc(C(=O)COC(=O)c2ccc(F)cc2)c(C)n1C,/,/,/,2%,1%,/
CC1(C)C(=O)C=C[C@@]2(C)C1C=C[C@@]1(C)C2CC[C@@]2(C)C(c3ccoc3)OC(=O)C3OC312 (stereo not given in full),/,/,/,/,/,-3%
CCOc1ccc(-n2cc(-c3ccccc3)c3c(NCCc4ccccc4)ncnc32)cc1,4%,/,/,19%,/,/
Cc1ccc(/C=C/C(=O)O)cc1S(=O)(=O)NCCO,45µM*,1%,3%,-6%,25%,-1%
CCOc1ccc(NC(=O)Cn2c(=O)n(CCCCC(=O)NCCc3ccc(Cl)cc3)c(=O)c3ccccc32)cc1,-1%,/,/,0%,/,/
Cc1nc(-c2ccc(S(=O)(=O)NCc3ccc(OC(C)C)cc3)cc2)co1,-9%,/,/,4%,/,/
Cc1cccn2c(=O)c(C=O)c(Sc3ncccn3)nc12,22µM*,2%,/,-9%,-9%,1%
NC(=O)c1ccc(-c2ccc(Br)cc2)o1,40µM*,-3%,-64%,-2%,-11%,-1%
COC(=O)CCC(=O)OC1(C)C(=O)C=C2C=C(C3CC3)N(Cc3ccco3)C=C2C1=O (stereo not given),32µM*,-4%[11.5 µM],-14%,-1%,0%,?
Cc1ccc(/C=C2\Sc3ccccc3C2=O)s1,11%,11µM*,-6%,-3%,-14%,-2%
Cc1ccc(/C=C/C(=O)O)cc1S(=O)(=O)Nc1ccc(C(=O)O)cc1,35µM*,0%,6%,-5%,4%,-14%
CCOC(=O)c1ccc(N2C(=O)CC(N3CCCC(C)C3)C2=O)cc1 (stereo not given),25µM*,2%,-35%,0%,3.2µM*,20%
